Assay outcomes as filed in PubChem BioAssay.
Rows were chosen to be rich in hits. Some 3.5% of all compounds tested hit in one or more screens of this group.
BoNT-A LC inh2: BoNT A light chain protease inhibition; inhibition, % at 10 µM; actives 0.17% (n = 360,000); multiplex microsphere protease substrate cleavage, flow cytometry; AID 588499; further: plate controls were buffer without enzyme for full effect and enzyme alone for no effect
BJeLR viability: kills HRASV12-expressing BJeLR cells. AID 1554. actives 0.17% (n = 300,000). inhibition, % (no concentration beside the values). BJeLR (HRASV12) viability, CellTiter-Glo ATP luminescence, 48 h; in the data active means inhibition above about 50%; inconclusive means no clear call, values can overlap the other calls
Anthrax LF inh2: blocks Bacillus anthracis lethal factor protease | actives 0.12% (n = 360,000) | multiplex microsphere protease cleavage assay, LF | inhibition, % at 10 µM | AID 588501 | P15917; further: plate controls were buffer without enzyme for full effect and enzyme alone for no effect
BoNT-F LC inh: inhibitors of Botulinum neurotoxin F light chain protease; Multiplex microsphere protease cleavage assay, flow cytometry; inhibition, % at 10 µM; actives 0.22% (n = 360,000); AID 588497; in the data active means inhibition above about 35%, passing the limit was not always enough; inconclusive means no clear call, values can overlap the other calls; further: plate controls were buffer without enzyme for full effect and enzyme alone for no effect
Autofluor counter: counter-screen for toxin protease inhibitors: compound fluorescence; compound autofluorescence counterscreen, microsphere flow cytometry; active compounds read high; fluorescence intensity (test concentration not listed); actives 3.1% (n = 360,000); AID 624483; in the data active means fluorescence intensity above about 16000; inconclusive means no clear call, values can overlap the other calls
* marks the source's active call; other numbers are inactive results; ? = inconclusive; · = no result shown. Unless noted, no stated cut-off is given here; in the data, active means inhibition above about 30%; inconclusive means no clear call, values can overlap the other calls; inactive means below that.

SMILES	BoNT-A LC inh2	BJeLR viability	Anthrax LF inh2	BoNT-F LC inh	Autofluor counter
O=C(CCC1CCCCC1)Nc1ccc(C(=O)c2ccncc2)cc1	0	2	3	-3	3367
Cc1cc(C)n(-c2nc(SCC(=O)O)c3c4c(sc3n2)COC(C)(C)C4)n1	0	9	-2	-10	4304
CCC(C(=O)NC1CCCC1)N(C(=O)Cn1nnc(-c2ccc(C)cc2)n1)C1CCCC1 (stereo not drawn)	1	9	-5	2	3169
CC(=O)n1cc(N(C(=O)CCl)c2ccccc2)c2ccccc21	·	100*	·	·	·
CCN1/C(=C/c2ccc3cc(C)ccc3[n+]2CC)Sc2ccccc21	78*	·	22	-28	6257
CN1[C@@H](Cc2ccccc2)COc2cc(N3CCSCC3)ccc2S1(=O)=O	0	·	-10	1	6490
COc1cc(NC(=O)c2cc3nc(C4CC4)cc(C(F)(F)F)n3n2)c(OC)cc1Cl	-4	-22	-3	-3	24788*
CCO/C(=C/c1sc2ccc(OC)cc2[n+]1CCCS(=O)(=O)[O-])CC	0	4	-8	-9	6051
CCc1ccc(C2=NN(S(C)(=O)=O)C(c3cccs3)C2)cc1 (stereo not drawn)	-2	-6	-3	2	19673*
CN(C)c1ccc(C=C2C(=O)NC(=S)NC2=O)cc1	-1	·	-3	-1	3874
Cc1cc(C)n2nc(C(=O)N/N=C/c3cn(C)nc3C)nc2n1	?	-3	-6	?	5203
O=C(CCN1C(=O)c2ccccc2C1=O)Nc1ccccc1C(=O)N1CCOCC1	0	-5	-1	-2	2872
O=C(CCc1nc(-c2ccccc2)no1)Nc1cccnc1	0	-5	0	-6	5582
Cn1cnnc1SCC(=O)c1c[nH]c2ccccc12	-6	5	6	-9	25248*
Cc1nn(-c2ccccc2)c2sc(C(=O)NNC(=O)COc3cccc4ccccc34)cc12	0	-7	12	-3	6157
CCOC(=O)c1nn(-c2ccc(Cl)cc2)c2nc(CC)c(C#N)c(=O)n12	1	4	-2	0	16274*
Cc1ccc(-n2c(C)cc(/C=N/NC(=O)c3ccncc3)c2C)cc1C	-1	2	-5	-7	4461
O=C(CSc1nc2ccccc2s1)N/N=C/c1ccco1	-1	-16	-2	-18	2121
O=C(Nc1sc2c(c1C(=O)NCc1ccco1)CCCC2)c1ccc2c(c1)OCO2	5	-7	-5	6	21722*
CCOc1ccccc1NCc1cc(=O)oc2cc(C)ccc12	1	-12	-2	-3	5741
COc1cccc(C(=O)N(CN2CCCC2=O)c2cccc(Cl)c2)c1OC	-1	3	-3	-4	16669*
Cc1ccc(N2CC(C(N)=O)CC2=O)cc1 (stereo not drawn)	?	-4	4	4	18778*
Cc1cc(C)n(-c2nc3ccccc3c(=O)n2OCC(C)C)n1	2	-1	2	9	2829
C[C@H](NC(=O)NCc1cccs1)C(=O)O	3	7	3	7	21235*
Cc1cccc(-n2c(SCC(=O)N3CCCC3)nc3n[nH]c(C)c3c2=N)c1	?	·	0	-4	22446*
SMILES	BoNT-A LC inh2	BJeLR viability	Anthrax LF inh2	BoNT-F LC inh	Autofluor counter
CCCn1c(=O)c(C(=O)c2ccccc2)nc2ccccc21	3	-6	2	6	15413
c1ccc(CNc2ncnc3c2cnn3-c2ccccc2)cc1	0	0	-2	-6	16180*
CCOC(=O)COn1c(-n2nc(C)cc2C)nc2ccccc2c1=O	-1	-2	4	6	2978
COc1cccc(CNCc2ccccc2OC)c1	-6	6	-10	?	4021
O=C(Cc1ccc(Cl)c(Cl)c1)N/N=C/c1cccnc1	1	0	6	6	5673
O=C(Nc1c(F)cc(F)cc1Br)c1cccnc1	-1	-3	0	-2	23919*
COC(CNC(=O)c1ccc2c(c1)nc(C)n2-c1ccc(F)c(F)c1)OC	1	-20	-2	5	22581*
CC(=O)Nc1ccc(OCC(O)Cn2cnc3ccccc32)cc1 (stereo not drawn)	1	6	-3	2	9717
CN(C)CCNC(=O)c1cc2c(s1)-c1ccc(Cl)cc1SC2	0	79*	-1	-10	4339
CCCCc1cc(=O)oc2cc(C)cc(OCC(=O)O)c12	?	-3	-2	3	21248*
O=C(Nc1nccs1)c1ccc(NC(=O)c2ccco2)cc1	-2	-1	-4	-6	17273*
Cn1nccc1/C=C(/C#N)S(=O)(=O)c1ccccc1	-1	-1	-8	4	?
CCN(CC)c1ccc2cc(-c3nc4ccccc4n3C)c(=O)oc2c1	1	41	3	0	16417*
COCCCN1C(=O)C(CC(=O)NCCN2CCOCC2)CC(C(=O)N2CCCCCC2)=C1C (stereo not drawn)	-1	·	-5	-11	5857
Cn1c(=O)c2c(nc(NCc3ccc4c(c3)OCO4)n2Cc2ccc(F)cc2)n(C)c1=O	8	-3	-6	12	18743*
O=C(c1ccc(Br)o1)N1CCN(C/C=C/c2ccccc2)CC1	0	-4	-5	-3	9557
CCCc1[nH]nc2c1C1(C(=O)N(Cc3ccccc3)c3ccccc31)C(C(=O)OC)=C(N)O2 (stereo not drawn)	8	-13	-15	9	17223*
CCn1c(SCc2nc(-c3ccccc3)no2)nnc1-c1ccco1	-3	-1	-4	-6	23800*
CC1(C)CCCC2(C)C(OCCO)=CC(=O)C=C12 (stereo not drawn)	-1	·	-3	-5	3786
Cn1c(SCc2ccc(Cl)cc2)nc(C(F)(F)F)cc1=O	-2	1	-4	-6	20153*
COC(=O)C1Cc2c([nH]c3ccccc23)C2CCC(=O)N12 (stereo not drawn)	0	·	-9	1	3899
O=c1[nH]c(SCc2ccccc2Cl)nc2c1CCC2	-3	6	-2	-2	23543*
COCC(C)NCc1ccc(C)cc1C (stereo not drawn)	4	0	0	0	18417*
CCOC(=O)NC1(NCC(C)C)Oc2ccccc2O1	0	0	-6	0	16411*
Cc1nc2nc(Cc3ccccc3)[nH]n2c(=O)c1Cc1ccccc1	-4	·	-5	-43	4953
Cc1cc(NC(=O)CS(=O)c2cn(Cc3cccc(Cl)c3)c3ccccc23)no1 (stereo not drawn)	0	·	9	4	3860
Oc1ccc2ccccc2c1C1Nc2cccc3cccc(c23)N1	-1	1	-7	-10	23653*
COc1cc(C=O)ccc1OCc1c(C)noc1C	-3	-3	-4	-4	21666*
CCOC(=O)CC(C#N)c1cn(C)c2ccccc12 (stereo not drawn)	2	4	-3	-11	13969
